# Data taken from publication PMC7862700, “An all-to-all approach to the identification of sequence-specific readers for epigenetic DNA modifications on cytosine”.
# Experiments:
# Assay in all cases: DAPPL (digital affinity profiling via proximity ligation, sequencing); 10 mM Tris-HCl pH 7.5, 50 mM NaCl, 1 mM DTT, 4% glycerol, room temperature, 30 min; GST-TFs on glutathione beads, 16-mer random dsDNA library, 0.1% formaldehyde crosslink after washing; high values mean tight binding
# [1] = biological target: T1, FEV (Homo sapiens, UniProt Q99581 1-238); details: protein: recombinant; tags: N-terminal GST; dsDNA, one strand shown
# T1 sequence: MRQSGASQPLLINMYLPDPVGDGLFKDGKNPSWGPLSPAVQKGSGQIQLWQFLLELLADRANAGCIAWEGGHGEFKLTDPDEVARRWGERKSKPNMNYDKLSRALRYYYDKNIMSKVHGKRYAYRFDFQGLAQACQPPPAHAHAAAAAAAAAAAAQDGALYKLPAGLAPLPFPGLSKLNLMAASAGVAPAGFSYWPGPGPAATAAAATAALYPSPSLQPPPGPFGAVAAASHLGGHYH
# In short: (§1)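 Binding signal is defined as a hexamer's read frequency for one factor over its frequency for the tag-only sample. To obtain reads, GST-fused human transcription factors were expressed in yeast, captured on glutathione beads, barcoded with DNA and pooled with that sample. Pools met 200 nmole of a 16-mer random double-stranded DNA library in Tris/NaCl/DTT/glycerol buffer for 30 min at room temperature before washing, 0.1% formaldehyde crosslinking, proximity ligation (BsaI/T4 ligase, 1 h, 37 °C), PCR and Illumina NextSeq500 sequencing.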
# [2] = biological target: ETV5 (Homo sapiens, UniProt P41161 1-510); details: protein: recombinant; tags: N-terminal GST; dsDNA, one strand shown
# Sequence of ETV5 (P41161 whole entry): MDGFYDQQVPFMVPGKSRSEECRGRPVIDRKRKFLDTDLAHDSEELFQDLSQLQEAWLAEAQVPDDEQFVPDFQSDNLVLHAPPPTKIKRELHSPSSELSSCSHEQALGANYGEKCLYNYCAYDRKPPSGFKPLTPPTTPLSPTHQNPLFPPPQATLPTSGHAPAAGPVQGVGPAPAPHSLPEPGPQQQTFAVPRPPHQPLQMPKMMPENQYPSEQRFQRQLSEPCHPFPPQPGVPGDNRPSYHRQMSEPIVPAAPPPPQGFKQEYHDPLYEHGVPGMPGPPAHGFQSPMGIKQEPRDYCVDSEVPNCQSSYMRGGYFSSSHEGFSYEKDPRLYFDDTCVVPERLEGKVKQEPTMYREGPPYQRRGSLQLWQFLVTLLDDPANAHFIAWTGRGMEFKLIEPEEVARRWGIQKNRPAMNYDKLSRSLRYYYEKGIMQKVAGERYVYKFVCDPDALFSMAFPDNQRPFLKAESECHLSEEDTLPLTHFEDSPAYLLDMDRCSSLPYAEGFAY
# In short: as §1
# [3] = biological target: HSF1 (Homo sapiens, UniProt Q00613 1-529); details: protein: recombinant; tags: N-terminal GST; chain copies: 3; dsDNA, one strand shown
# Sequence of HSF1 (Q00613 whole entry): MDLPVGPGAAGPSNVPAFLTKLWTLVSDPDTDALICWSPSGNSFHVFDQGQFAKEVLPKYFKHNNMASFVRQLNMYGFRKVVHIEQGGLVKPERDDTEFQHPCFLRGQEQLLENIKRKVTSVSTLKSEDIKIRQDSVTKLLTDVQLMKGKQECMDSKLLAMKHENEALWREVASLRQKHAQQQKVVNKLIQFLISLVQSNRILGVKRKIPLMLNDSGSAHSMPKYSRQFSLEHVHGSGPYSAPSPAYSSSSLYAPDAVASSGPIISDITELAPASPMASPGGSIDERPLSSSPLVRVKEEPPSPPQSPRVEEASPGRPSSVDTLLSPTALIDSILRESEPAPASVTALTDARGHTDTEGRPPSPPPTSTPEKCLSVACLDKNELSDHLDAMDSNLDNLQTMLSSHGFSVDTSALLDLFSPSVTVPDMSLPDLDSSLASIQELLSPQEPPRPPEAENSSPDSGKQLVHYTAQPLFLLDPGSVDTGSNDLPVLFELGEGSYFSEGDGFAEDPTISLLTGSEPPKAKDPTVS
# In short: as §1
# [4] = biological target: T2, SPIC (Homo sapiens, UniProt Q8N5J4 1-248); details: protein: recombinant; tags: N-terminal GST; dsDNA, one strand shown
# T2 sequence: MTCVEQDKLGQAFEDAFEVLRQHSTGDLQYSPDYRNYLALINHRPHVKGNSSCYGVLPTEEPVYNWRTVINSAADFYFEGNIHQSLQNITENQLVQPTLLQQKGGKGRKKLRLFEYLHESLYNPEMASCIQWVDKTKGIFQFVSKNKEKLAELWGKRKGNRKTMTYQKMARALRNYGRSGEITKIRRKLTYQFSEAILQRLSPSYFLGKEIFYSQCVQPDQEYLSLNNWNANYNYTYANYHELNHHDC
# In short: as §1
# [5] = biological target: ELF4 (Homo sapiens, UniProt Q99607 1-663); details: protein: recombinant; tags: N-terminal GST; dsDNA, one strand shown
# Sequence of ELF4 (Q99607 whole entry): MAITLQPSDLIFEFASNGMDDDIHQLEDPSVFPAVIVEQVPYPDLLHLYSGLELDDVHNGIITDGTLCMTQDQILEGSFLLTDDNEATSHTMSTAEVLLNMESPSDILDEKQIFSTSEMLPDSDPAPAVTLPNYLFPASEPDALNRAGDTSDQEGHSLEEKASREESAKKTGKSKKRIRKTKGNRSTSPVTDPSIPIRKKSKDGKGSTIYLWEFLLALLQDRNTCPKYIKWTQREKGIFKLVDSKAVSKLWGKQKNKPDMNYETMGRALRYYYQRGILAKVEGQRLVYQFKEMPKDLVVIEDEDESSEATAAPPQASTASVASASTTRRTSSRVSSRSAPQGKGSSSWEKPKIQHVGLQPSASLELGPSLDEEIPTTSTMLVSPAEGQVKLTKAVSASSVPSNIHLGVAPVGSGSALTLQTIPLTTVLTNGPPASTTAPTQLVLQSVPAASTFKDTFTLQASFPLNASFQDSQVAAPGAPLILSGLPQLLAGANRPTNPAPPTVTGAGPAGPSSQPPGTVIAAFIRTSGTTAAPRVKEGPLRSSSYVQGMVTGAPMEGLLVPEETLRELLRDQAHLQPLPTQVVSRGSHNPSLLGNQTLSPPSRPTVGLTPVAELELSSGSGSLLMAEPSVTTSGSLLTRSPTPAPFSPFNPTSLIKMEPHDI
# In short: as §1
# [6] = biological target: T3, ELK4 (Homo sapiens, UniProt P28324-2 1-405); details: protein: recombinant; tags: N-terminal GST; dsDNA, one strand shown
# T3 sequence: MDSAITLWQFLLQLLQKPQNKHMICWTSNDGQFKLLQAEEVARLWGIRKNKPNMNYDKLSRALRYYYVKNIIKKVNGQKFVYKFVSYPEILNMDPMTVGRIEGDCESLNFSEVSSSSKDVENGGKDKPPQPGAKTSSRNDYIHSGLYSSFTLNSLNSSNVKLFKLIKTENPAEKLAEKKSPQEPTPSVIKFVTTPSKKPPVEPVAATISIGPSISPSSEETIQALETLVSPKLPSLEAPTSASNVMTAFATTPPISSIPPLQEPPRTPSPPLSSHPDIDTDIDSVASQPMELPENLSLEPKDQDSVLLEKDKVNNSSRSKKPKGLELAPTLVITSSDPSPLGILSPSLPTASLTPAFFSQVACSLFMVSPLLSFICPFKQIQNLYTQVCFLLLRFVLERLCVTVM
# In short: as §1
# [7] = biological target: T4, ETV2 (Homo sapiens, UniProt O00321 1-342); details: protein: recombinant; tags: N-terminal GST; dsDNA, one strand shown
# T4 sequence: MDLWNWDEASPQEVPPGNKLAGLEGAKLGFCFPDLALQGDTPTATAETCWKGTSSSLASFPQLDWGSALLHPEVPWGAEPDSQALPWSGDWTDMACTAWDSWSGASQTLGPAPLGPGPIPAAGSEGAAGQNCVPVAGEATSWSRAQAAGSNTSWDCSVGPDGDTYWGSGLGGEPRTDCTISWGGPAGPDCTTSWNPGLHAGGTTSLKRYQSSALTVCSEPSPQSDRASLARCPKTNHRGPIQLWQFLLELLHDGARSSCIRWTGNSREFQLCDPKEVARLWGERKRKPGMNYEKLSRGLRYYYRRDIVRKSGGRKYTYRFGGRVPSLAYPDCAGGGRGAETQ
# In short: as §1
# [8] = biological target: T5, ELF3 (Homo sapiens, UniProt P78545 1-371); details: protein: recombinant; tags: N-terminal GST; dsDNA, one strand shown
# T5 sequence: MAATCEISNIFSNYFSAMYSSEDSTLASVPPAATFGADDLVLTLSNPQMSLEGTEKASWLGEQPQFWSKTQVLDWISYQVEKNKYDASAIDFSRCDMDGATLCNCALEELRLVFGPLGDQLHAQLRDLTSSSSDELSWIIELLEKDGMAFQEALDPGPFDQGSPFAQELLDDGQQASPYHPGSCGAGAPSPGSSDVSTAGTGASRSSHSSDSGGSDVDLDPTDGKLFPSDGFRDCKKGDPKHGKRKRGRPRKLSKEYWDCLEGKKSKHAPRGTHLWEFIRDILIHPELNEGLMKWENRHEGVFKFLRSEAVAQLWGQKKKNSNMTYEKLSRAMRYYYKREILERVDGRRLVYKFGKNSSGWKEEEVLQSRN
# In short: as §1
# [9] = biological target: CRX (Homo sapiens, UniProt O43186 1-299); details: protein: recombinant; tags: N-terminal GST; dsDNA, one strand shown
# Sequence of CRX (O43186 whole entry): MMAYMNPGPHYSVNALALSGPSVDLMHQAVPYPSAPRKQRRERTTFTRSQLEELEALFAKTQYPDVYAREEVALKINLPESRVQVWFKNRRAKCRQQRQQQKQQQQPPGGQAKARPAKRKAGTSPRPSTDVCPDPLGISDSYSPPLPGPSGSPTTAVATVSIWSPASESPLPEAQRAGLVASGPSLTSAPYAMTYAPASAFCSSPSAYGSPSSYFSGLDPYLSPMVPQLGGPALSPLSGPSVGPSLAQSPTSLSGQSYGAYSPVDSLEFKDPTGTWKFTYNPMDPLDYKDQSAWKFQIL
# In short: as §1
# [10] = biological target: ETV1 (Homo sapiens, UniProt P50549 1-477); details: protein: recombinant; tags: N-terminal GST; dsDNA, one strand shown
# Sequence of ETV1 (P50549 whole entry): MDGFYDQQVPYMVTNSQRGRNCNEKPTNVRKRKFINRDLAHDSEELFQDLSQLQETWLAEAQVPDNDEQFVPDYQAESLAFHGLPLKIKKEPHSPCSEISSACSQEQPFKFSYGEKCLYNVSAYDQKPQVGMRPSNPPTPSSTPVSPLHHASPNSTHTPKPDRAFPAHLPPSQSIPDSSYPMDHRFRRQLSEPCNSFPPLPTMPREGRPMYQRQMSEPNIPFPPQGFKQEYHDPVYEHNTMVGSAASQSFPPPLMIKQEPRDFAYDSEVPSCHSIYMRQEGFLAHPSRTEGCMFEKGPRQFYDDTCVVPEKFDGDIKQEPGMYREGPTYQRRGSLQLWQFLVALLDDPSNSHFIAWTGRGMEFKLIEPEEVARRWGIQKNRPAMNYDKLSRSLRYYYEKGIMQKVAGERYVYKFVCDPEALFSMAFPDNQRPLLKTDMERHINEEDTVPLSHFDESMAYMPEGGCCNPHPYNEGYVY
# In short: as §1
# [11] = biological target: T6, ERF (Homo sapiens, UniProt P50548 1-548); details: protein: recombinant; tags: N-terminal GST; dsDNA, one strand shown
# T6 sequence: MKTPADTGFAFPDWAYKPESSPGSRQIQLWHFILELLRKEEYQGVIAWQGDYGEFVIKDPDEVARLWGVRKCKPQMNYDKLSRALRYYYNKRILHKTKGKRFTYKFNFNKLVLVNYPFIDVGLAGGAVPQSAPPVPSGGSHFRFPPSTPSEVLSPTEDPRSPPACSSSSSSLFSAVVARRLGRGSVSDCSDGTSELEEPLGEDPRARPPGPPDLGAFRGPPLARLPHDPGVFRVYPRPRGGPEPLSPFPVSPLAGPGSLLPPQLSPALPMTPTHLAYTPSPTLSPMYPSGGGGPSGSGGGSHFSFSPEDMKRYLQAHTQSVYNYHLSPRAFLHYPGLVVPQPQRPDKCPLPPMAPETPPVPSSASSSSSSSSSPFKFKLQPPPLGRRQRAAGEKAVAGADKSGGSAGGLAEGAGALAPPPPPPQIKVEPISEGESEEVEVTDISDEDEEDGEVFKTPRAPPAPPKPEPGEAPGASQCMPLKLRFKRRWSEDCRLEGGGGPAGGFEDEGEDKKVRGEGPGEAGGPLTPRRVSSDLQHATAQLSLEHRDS
# In short: as §1
# [12] = biological target: T7, ETV3L (Homo sapiens, UniProt Q6ZN32 1-361); details: protein: recombinant; tags: N-terminal GST; dsDNA, one strand shown
# T7 sequence: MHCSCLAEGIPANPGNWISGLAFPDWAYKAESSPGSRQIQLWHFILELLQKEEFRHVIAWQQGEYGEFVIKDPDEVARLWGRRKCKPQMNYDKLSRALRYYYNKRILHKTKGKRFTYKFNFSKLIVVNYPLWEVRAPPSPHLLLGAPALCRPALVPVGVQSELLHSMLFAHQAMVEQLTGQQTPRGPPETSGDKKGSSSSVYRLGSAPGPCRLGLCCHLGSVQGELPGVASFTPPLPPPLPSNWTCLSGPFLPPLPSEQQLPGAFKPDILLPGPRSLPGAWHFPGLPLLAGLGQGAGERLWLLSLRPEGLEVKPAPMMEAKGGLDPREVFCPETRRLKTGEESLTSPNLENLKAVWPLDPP
# In short: as §1
# [13] = biological target: T8, ETS2 (Homo sapiens, UniProt P15036 1-469); details: protein: recombinant; tags: N-terminal GST; dsDNA, one strand shown
# T8 sequence: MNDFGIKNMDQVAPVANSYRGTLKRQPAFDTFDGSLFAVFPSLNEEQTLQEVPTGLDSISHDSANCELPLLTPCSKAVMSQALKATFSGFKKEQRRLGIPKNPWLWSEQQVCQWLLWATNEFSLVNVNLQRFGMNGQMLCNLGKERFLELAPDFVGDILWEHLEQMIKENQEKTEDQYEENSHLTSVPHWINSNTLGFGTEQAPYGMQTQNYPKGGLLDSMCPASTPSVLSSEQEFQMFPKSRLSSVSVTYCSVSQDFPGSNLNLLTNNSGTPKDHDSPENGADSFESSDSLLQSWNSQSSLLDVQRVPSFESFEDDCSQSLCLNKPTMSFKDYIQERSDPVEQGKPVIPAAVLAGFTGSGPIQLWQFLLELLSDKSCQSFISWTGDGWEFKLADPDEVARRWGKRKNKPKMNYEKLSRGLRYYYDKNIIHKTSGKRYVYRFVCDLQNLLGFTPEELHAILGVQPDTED
# In short: as §1
# [14] = biological target: T9, SPDEF (Homo sapiens, UniProt O95238 1-335); details: protein: recombinant; tags: N-terminal GST; dsDNA, one strand shown
# T9 sequence: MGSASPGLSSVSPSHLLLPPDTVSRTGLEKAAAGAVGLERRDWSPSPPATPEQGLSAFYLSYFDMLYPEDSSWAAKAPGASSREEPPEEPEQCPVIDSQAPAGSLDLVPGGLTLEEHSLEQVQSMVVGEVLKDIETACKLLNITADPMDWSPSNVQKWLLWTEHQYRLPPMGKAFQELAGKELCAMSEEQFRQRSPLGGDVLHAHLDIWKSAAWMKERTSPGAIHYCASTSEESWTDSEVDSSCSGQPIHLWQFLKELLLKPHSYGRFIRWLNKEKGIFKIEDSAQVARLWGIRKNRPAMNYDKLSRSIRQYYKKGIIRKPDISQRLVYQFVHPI
# In short: as §1
# [15] = biological target: T10, ETV7 (Homo sapiens, UniProt Q9Y603 1-341); details: protein: recombinant; tags: N-terminal GST; dsDNA, one strand shown
# T10 sequence: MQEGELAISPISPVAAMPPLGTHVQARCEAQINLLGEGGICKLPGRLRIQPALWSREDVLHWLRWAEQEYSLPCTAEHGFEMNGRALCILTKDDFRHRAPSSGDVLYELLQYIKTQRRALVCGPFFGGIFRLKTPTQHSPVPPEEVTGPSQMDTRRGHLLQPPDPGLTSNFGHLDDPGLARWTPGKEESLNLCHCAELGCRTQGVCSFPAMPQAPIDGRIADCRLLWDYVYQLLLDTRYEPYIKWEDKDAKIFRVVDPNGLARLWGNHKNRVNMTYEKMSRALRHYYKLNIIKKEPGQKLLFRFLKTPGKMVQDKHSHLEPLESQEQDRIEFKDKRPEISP
# In short: as §1
# [16] = biological target: T11, ELF5 (Homo sapiens, UniProt Q9UKW6-2 1-255); details: protein: recombinant; tags: N-terminal GST; dsDNA, one strand shown
# T11 sequence: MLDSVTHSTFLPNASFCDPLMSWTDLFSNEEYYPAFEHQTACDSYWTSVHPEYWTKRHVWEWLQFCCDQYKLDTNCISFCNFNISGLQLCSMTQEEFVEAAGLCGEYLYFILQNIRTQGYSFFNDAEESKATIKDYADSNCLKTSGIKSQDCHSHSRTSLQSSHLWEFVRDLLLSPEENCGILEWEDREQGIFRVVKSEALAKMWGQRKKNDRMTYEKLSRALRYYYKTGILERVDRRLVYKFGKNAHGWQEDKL
# In short: as §1
# [17] = biological target: T12, ETV3 (Homo sapiens, UniProt P41162-2 1-143); details: protein: recombinant; tags: N-terminal GST; dsDNA, one strand shown
# T12 sequence: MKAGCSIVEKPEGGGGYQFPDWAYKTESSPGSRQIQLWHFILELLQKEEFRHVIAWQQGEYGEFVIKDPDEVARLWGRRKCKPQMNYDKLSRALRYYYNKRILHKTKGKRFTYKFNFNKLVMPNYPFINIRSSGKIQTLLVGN
# In short: as §1
# [18] = biological target: ETV6 (Homo sapiens, UniProt P41212 1-452); details: protein: recombinant; tags: N-terminal GST; dsDNA, one strand shown
# Sequence of ETV6 (P41212 whole entry): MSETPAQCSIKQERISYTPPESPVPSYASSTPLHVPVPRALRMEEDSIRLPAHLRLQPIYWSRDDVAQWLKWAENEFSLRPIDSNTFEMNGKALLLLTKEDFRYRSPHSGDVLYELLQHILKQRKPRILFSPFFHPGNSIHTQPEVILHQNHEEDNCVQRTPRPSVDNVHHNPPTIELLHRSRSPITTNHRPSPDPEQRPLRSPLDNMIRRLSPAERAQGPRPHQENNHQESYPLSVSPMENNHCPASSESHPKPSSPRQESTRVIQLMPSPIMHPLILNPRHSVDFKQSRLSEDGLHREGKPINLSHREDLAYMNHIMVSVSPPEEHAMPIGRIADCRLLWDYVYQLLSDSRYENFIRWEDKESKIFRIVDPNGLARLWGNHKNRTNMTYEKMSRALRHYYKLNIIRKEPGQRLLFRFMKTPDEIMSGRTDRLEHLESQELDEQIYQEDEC
# In short: as §1
sequence,measurement,setting,value
ACCTCT,binding signal,[1],"1.3 fold enrichment (6-mer frequency, TF over GST control)"
same,binding signal,[2],"1.31 fold enrichment (6-mer frequency, TF over GST control)"
same,binding signal,[3],"1.18 fold enrichment (6-mer frequency, TF over GST control)"
same,binding signal,[4],"1.47 fold enrichment (6-mer frequency, TF over GST control)"
same,binding signal,[5],"1.33 fold enrichment (6-mer frequency, TF over GST control)"
same,binding signal,[6],"1.29 fold enrichment (6-mer frequency, TF over GST control)"
same,binding signal,[7],"1.35 fold enrichment (6-mer frequency, TF over GST control)"
same,binding signal,[8],"1.51 fold enrichment (6-mer frequency, TF over GST control)"
same,binding signal,[9],"1.19 fold enrichment (6-mer frequency, TF over GST control)"
same,binding signal,[10],"1.3 fold enrichment (6-mer frequency, TF over GST control)"
same,binding signal,[11],"1.52 fold enrichment (6-mer frequency, TF over GST control)"
same,binding signal,[12],"1.32 fold enrichment (6-mer frequency, TF over GST control)"
same,binding signal,[13],"1.23 fold enrichment (6-mer frequency, TF over GST control)"
same,binding signal,[14],"1.4 fold enrichment (6-mer frequency, TF over GST control)"
same,binding signal,[15],"1.48 fold enrichment (6-mer frequency, TF over GST control)"
same,binding signal,[16],"1.34 fold enrichment (6-mer frequency, TF over GST control)"
same,binding signal,[17],"1.4 fold enrichment (6-mer frequency, TF over GST control)"
same,binding signal,[18],"1.39 fold enrichment (6-mer frequency, TF over GST control)"
